# Data taken from PubChem BioAssay AID1210 (NMMLSC, 2008).
# Activity calls are given as the source filed them.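 Rule for the calls: active = blocks over 70% of labeled estradiol binding at 10 µM, or over a set limit at 100 nM; inactive = the rest.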
# Target: Estrogen receptor beta (Homo sapiens) (UniProt Q92731)
# Assay: displacement of fluorescent estrogen from ERbeta – cell-based, Cos7 ERbeta-GFP, flow cytometry, primary screen (AID 1210);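 note: 0% = DMSO vehicle wells and 100% = complete loss of labeled estradiol signal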
# Conditions: fluorescent estrogen binding, stronger effect = higher value
# [1] = ligand binding inhibition, at 0.1 µM
# Estrogen receptor beta (Homo sapiens), sequence (Q92731 whole entry, looked up): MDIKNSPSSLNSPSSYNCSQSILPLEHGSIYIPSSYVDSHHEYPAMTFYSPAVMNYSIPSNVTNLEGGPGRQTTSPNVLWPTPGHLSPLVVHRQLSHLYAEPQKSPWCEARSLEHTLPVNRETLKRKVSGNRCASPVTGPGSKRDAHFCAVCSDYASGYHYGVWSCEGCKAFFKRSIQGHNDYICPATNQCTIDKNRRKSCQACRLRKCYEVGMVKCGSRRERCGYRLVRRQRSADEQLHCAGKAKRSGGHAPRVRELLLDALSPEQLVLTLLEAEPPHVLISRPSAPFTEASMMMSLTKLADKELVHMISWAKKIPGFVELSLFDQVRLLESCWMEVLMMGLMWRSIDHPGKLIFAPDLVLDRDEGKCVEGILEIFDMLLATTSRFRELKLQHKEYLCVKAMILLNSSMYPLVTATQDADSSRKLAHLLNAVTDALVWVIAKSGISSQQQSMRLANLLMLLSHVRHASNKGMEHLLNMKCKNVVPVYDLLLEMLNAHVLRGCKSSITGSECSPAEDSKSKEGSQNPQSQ
Compound,inhibition (at 10 µM),inhibition [1] [%]
O=[N+]([O-])c1ccc(Cl)c2c1C1C=CCC1C(c1ccccn1)N2 (stereo unspecified),0% (inactive),19
Cc1csc(C(C#N)C(=O)c2ccncc2)n1 (stereo unspecified),13% (inactive),4
COCCCn1c(Cc2csc(Nc3cccc(Cl)c3)n2)nnc1SCC(=O)OC1CCCCC1,11% (inactive),29
CCCCCCNC(=O)c1cc(-c2ccco2)nc2ccccc12,92% (active),2
Cc1ccc(C(=O)ONc2ccc(N=NC(=O)c3ccccc3O)cc2)cc1,58% (inactive),28
O=C(Cc1cccs1)Nc1nnc(Cc2ccccc2)s1,18% (inactive),29
COc1ccc(C2CC(=O)Nc3ccccc3S2(=O)=O)cc1OC (stereo unspecified),5% (inactive),20
CCc1ccc2c(c1)[C@H]1OCC[C@H]1[C@@H](c1cccs1)N2,0% (inactive),65
c1ccc(Cc2nnc3sc(-c4ccco4)nn23)cc1,18% (inactive),60
C[C@]12CC[C@@H]3c4ccc(O)cc4C(=O)C[C@H]3[C@@H]1CC[C@@H]2O,45% (active),89
CCc1ccc2nc(NC(=O)c3ccc4c(=O)[nH]c(CN5CCOCC5)nc4c3)sc2c1,29% (inactive),10
O=[N+]([O-])c1cc(/C=N/N2CCN(C3c4ccccc4-c4ccccc43)CC2)ccc1Cl,21% (inactive),2
C[C@]12CC[C@@H]3c4ccc(O[C@@H]5O[C@H](C(=O)O)[C@@H](O)[C@H](O)[C@H]5O)cc4CC[C@H]3[C@@H]1C[C@@H](O)[C@@H]2O,52% (inactive),15
Cc1ccc(C2=Nc3ccccc3N=C(c3ccco3)C2)c(O)c1,2% (inactive),29
CCC(=O)Oc1ccc(C(CC)C(CC)c2ccc(OC(=O)CC)cc2)cc1 (stereo unspecified),82% (active),83
O=C(Nc1cccc2cccc(NC(=O)c3ccco3)c12)c1ccco1,24% (inactive),22
COc1ccc(C2CC(c3ccccc3)=NN2c2ccc(N)cc2)cc1 (stereo unspecified),69% (inactive),23
C=C(C)CNC(=S)NNC(=O)CCn1c2cc(Cl)ccc2c2ccc(Cl)cc21,18% (inactive),20
NS(=O)(=O)c1ccc2c(c1)C1C=CCC1C(C1CC=CCC1)N2 (stereo unspecified),14% (inactive),2

Compound,inhibition (at 10 µM),inhibition [1] [%]
Cc1ccccc1Nc1nnc(SCC(=O)NCc2ccco2)s1,26% (inactive),18
Cc1cs/c(=N\N=C\c2ccc(O)cc2)n1Cc1ccco1,45% (inactive),21
Cc1ccc(C(=O)CSC2=C(C#N)C(c3ccco3)CC(=O)N2)c(C)c1 (stereo unspecified),54% (inactive),14
O=C(CSc1nc2ccccc2c(=O)[nH]1)c1ccc(O)c(O)c1,36% (inactive),14
CCCCN(CCCC)S(=O)(=O)c1ccc(NC(=O)Cc2cccs2)cc1,50% (inactive),19
Cc1cc(C)cc(OCC(=O)Nc2ccc(N3CCCC3)cc2)c1,71% (active),37
O=c1oc2ccccc2cc1-c1ccc(O)cc1O,42% (inactive),21
C=CCn1c(COc2cccc(C)c2)nnc1SCC(=O)NC(=O)NCc1ccco1,31% (inactive),47
O=C(O)c1ccc2c(c1)C1C=CCC1C(c1cc3c(cc1Br)OCO3)N2 (stereo unspecified),38% (inactive),6
COc1ccc(N2Cc3cccc(C(=O)N4CCN(C(=O)c5ccco5)CC4)c3C2=O)cc1,29% (inactive),27
COc1ccc(C2Nc3ccccc3C(=O)N2c2ccccc2)cc1COc1ccccn1 (stereo unspecified),18% (inactive),17
O=C1c2ccccc2NC(c2cccnc2)N1c1ccccc1F (stereo unspecified),63% (inactive),24
CCn1c(SCC(=O)N2CCOCC2)nc2oc3c(Cl)cc(Cl)cc3c(=O)c2c1=O,56% (inactive),1
CC(C)(C)NC(=O)c1ccc2c(c1)C1C3CCC(C3)C1C(c1ccccc1)N2 (stereo unspecified),3% (inactive),64
COc1ccc2c(c1)[nH]c1c(=O)n(N)cnc12,4% (inactive),30
CCCSC1=N/C(=C\C=C\c2ccco2)C(=O)S1,47% (inactive),31
COc1ccc2c(c1OC)C(=O)N1N=C(c3ccc(O)cc3)CC21 (stereo unspecified),21% (inactive),39
CCC(Sc1ncnc2sc(C)c(C)c12)C(=O)OC (stereo unspecified),27% (inactive),41
CC(C)C1Nc2c(O)cc(Cl)c([N+](=O)[O-])c2C2C=CCC21 (stereo unspecified),28% (inactive),5
